We go through 95 molecules from PubChem BioAssay AID504454 (NMMLSC, 2011).

Out of some 340,000 compounds screened, about 1,400 (0.41%) were called active. The full list was thinned out, with actives kept by preference. A number with no mark means an inactive call.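 The calls were made as follows: active = response above a set limit, near 3 SD of response in nonfluorescent compounds (cut at about 42% in these data); inactive = the rest.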

The target in the test is Beta-2 adrenergic receptor (Homo sapiens) (UniProt P07550). Briefly: agonist-induced loss of surface beta2AR – cell-based, FAP fluorogen, flow cytometry, primary screen (AID 504454). The following applies: Am2.2-beta2AR cells, FAP receptor internalization, stronger effect = higher value, concentration not given here.
Chain of Beta-2 adrenergic receptor (Homo sapiens) (P07550 whole entry, looked up): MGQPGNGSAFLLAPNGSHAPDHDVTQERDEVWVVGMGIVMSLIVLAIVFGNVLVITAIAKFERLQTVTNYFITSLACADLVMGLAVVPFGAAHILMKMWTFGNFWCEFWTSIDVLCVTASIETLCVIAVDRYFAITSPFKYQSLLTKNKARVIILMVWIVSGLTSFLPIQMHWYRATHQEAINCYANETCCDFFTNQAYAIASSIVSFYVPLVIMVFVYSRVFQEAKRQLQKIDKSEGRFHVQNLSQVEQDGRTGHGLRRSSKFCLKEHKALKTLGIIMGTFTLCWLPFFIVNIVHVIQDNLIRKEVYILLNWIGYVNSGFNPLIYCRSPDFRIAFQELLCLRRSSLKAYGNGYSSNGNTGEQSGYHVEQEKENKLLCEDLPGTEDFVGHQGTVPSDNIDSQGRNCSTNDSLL
For the molecule `CC(=O)Nc1ccc(NC(=O)COC(=O)c2ccccc2C(=O)c2ccccc2)cc1`, the response is -9.28%.

For `COc1ccc(OC)c(NC(=O)c2sc3nc(C)cc(C)c3c2N)c1`, the response is 72.5% (active).

Take `O=C(N/C(=C\c1ccc([N+](=O)[O-])cc1)C(=O)N1CCOCC1)c1cccc(Br)c1`: the response is 3.33%.

On to `CN(CCCNC(=O)CN1C(=O)CC(C)(C)S(=O)(=O)c2ccccc21)C1CCCCC1`, for which the response is -2.22%.

Consider `COc1ccnc(Oc2ccccc2)c1-c1ncn[nH]1`, for which the response is 1.34%.

Regarding `Cc1nnc(SCC(=O)N2c3ccccc3C(C)(c3ccc(Cl)cc3)CC2(C)C)s1` (stereo not given), the response was 5.93%.

With `CCCOc1ccc(/C=N/NC(=O)C2CC2)c(OCCC)c1`, the response is -16.2%.

`O=S(=O)(c1ccccc1)c1nc(Cc2ccccc2)oc1N1CCOCC1`: the response is 6.12%.

Regarding `CCCN(Cc1cc2cccc(C)c2[nH]c1=O)S(C)(=O)=O`, the response is 9.7%.

As to `CN/C(=C\[N+](=O)[O-])NCCSCc1csc(CN(C)C)n1`, the response is -4.88%.

As for `Cc1nc2ccccc2nc(C)c1=NOCc1ccc(Cl)cc1Cl`, the response is -2.95%.

`COc1cc(O)c2c(=O)c3c(O)c(O)ccc3oc2c1OC`: the response is 27.1%.

For `CC(C)(C)OC(=O)CNC(=O)c1[nH]cnc1C(=O)N[C@@H](Cc1ccccc1)C(=O)OCc1ccccc1`, the response is 10.2%.

For `O=[N+]([O-])/C=C/c1ccc2c(ccn2Cc2ccccc2)c1`, the response is 48.2% (active).

`S=c1[nH]nc(Nc2ccccc2)s1`: the response is 16.4%.

In the case of `O=C(N[C@@H](Cc1ccccc1)C(=O)OCc1ccccc1)c1nc[nH]c1C(=O)NC1CCNCC1`, the response is -6.96%.

In the case of `CC(=O)Nc1ccc(S(=O)(=O)N2CCN(CCCOc3cc(C)ccc3C)CC2)cc1`, the response was 3.77%.

On to `CC(=O)Nc1ccc(S(=O)(=O)N(C)c2nc3ccccc3nc2Cl)cc1`, for which the response is 0.46%.

Turning to `CCC(C)(C)NC(=O)CN(C(=O)C(=O)Nc1ccc2c(c1)OCCO2)C(C)(C)CC`, the response is 0.65%.

Turning to `O=C(CN1CCN(c2cccc(Cl)c2)CC1)Nc1ccc(S(=O)(=O)N2CCOCC2)cc1`, the response is -2.92%.

`CCCNC(=O)N1CCC(c2ccc3c(c2)OCO3)CC1`: the response was 6.03%.

Consider `CC(=O)OCCOCn1cnn2c(=O)c(Br)c(C)nc12`, for which the response was -5.29%.

As for `Cc1nc(-c2ccc(Cl)cc2)sc1C1(C)CC(c2ccc(Br)cc2)=NO1` (stereo not given), the response was -4.06%.

For the molecule `COc1cc(/C=C2\SC(=O)NC2=O)ccc1OCc1ccc(Cl)nc1`, the response is 12.6%.

Turning to `CCN1CCC(O)(/C=C/c2ccc(C)cc2)C(C(=O)/C=C/c2ccc(C)cc2)C1` (stereo not given), the response is 52.9% (active).

On to `CSCC(=O)N1CCCC(C(=O)c2cc(F)ccc2F)C1` (stereo not given), for which the response was -14.2%.

Take `C=CCNC(=O)COC(=O)c1ccccc1C(=O)N(C)C1CCCCC1`: the response was 2.56%.

Consider `COC(=O)c1ccc(C23CC4(C2)[C@H](CN(Cc2cccnc2)[C@@H]4c2ccccc2)C3c2ccc(Cl)nc2)cc1` (stereo not given in full), for which the response was 5.54%.

Take `O=C(O)CCn1c(O)c(C=C2N=c3ccccc3=N2)sc1=S`: the response was -0.19%.

As to `CCCCN(CC)C(=O)C1CCCN(S(=O)(=O)c2cccc3nsnc23)C1` (stereo not given), the response was -4.41%.

Take `Nc1cc(N2CCCCCC2)c2nonc2c1[N+](=O)[O-]`: the response was 7.26%.

As for `CCOC(=O)c1ccc(NC(=O)Cn2cnc3cc(C)c(C)cc32)cc1`, the response was 9.03%.

As to `CCOC(=O)/C(C#N)=C/c1ccc(OCC(=O)Nc2ccccc2)c(OC)c1`, the response was 46.3% (active).

As to `CC(=O)Nc1ccc(NC(=O)C2CCCN(S(=O)(=O)c3ccc(Cl)cc3)C2)cc1` (stereo not given), the response is -2.61%.

Take `O=S(=O)(Nc1ccc2[nH]ncc2c1)c1ccccc1Cl`: the response was 60.7% (active).

Take `C#CCOCCOCCOCCNc1nc(N2CCN(C(=O)CCCCCCCCCCNC(=O)[C@H]([C@@H](C)CC)n3cc(CCCCN=C(N)N)nn3)CC2)nc(N2CCN(C(=O)CCCCCCCCCCNC(=O)[C@H](CO)n3cc(CCCSC)nn3)CC2)n1`: the response was 96.3% (active).

Consider `C#CCN1CC(C)/C(=N/O)CC1C` (stereo not given), for which the response was -6.18%.

As for `Cc1ccccc1OCCC(=O)OCC(=O)NCCc1ccc(S(N)(=O)=O)cc1`, the response is -1.82%.

Regarding `COc1ccc2ccccc2c1CNc1nnnn1C`, the response is -4.52%.

`CCCOc1ccc(C(=O)C(CCC(CNCC)C(=O)c2ccc(OCCC)cc2)CNCC)cc1` (stereo not given): the response was 46.1% (active).

`Cc1nn(Cc2ccccc2)c(C)c1C(=O)N1CCN(CC(=O)Nc2ccccc2Cl)CC1`: the response was 4.22%.

For `O=C(Nc1cccnc1)c1ccc(Cl)cc1[N+](=O)[O-]`, the response was 0.76%.

Take `COc1ccccc1NC(=O)Nc1nc(CC(=O)Nc2ccccc2F)cs1`: the response is 1.09%.

Take `O=C(COc1ccccc1F)Nc1nc(-c2ccccn2)cs1`: the response was -6.34%.

Take `Cc1nn(-c2ccccn2)c2c1C(c1ccncc1)C1=C(CC(C)(C)CC1=O)N2` (stereo not given): the response was -12.9%.

On to `Cc1cccc(C=CC(=O)c2ccc(Cl)cc2)c1`, for which the response was 0.41%.

Regarding `Cc1cc(N2CCOCC2)nc(-c2ccc(Br)cc2)n1`, the response was -1.94%.

For the molecule `CC(=O)Nc1ccc(NC(=O)C(C)OC(=O)c2ccccc2C(=O)c2ccc(Cl)c([N+](=O)[O-])c2)cc1` (stereo not given), the response is 20.8%.

For the molecule `CCCCNC(=S)NNC(=O)c1cc(C)on1`, the response was 8.38%.

As for `CCCCNc1c(-c2cccc(Sc3ccc(OC)cc3)c2)nc2ccccn12`, the response is 45% (active).

Turning to `CC(C)(C)NC(=O)CN(C(=O)c1ccc(Cl)nc1)c1cccc2ccccc12`, the response was 1.65%.

With `CC(C)c1ccc(NC(=O)[C@@H](NC(=O)N2CC(=O)Nc3ccccc32)C(C)C)cc1`, the response was -13%.

For `C#CCOCCOCCOCCNc1nc(N2CCN(C(=O)[C@H](CCC(=O)O)n3cc(CN)nn3)CC2)nc(N2CCN(C(=O)[C@H](CCC(=O)O)n3cc(CN)nn3)CC2)n1`, the response is -3.45%.

On to `Cn1c(=O)oc2cc(S(=O)(=O)NCCC(=O)NCc3ccccc3Cl)ccc21`, for which the response is 0.87%.

As to `COc1ccc(S(=O)(=O)N2CCCC(C(=O)Nc3ccc(NC(=O)c4ccccn4)cc3)C2)cc1` (stereo not given), the response is 46.4% (active).

With `Cc1ccn2cc(-c3nonc3C)cc2c1`, the response is 15.2%.

Turning to `COc1ccc(C2CC(c3cccs3)Nc3nnnn32)cc1` (stereo not given), the response was 12.6%.

For `COC(=O)c1ccccc1NC(=O)C1CCN(S(=O)(=O)c2cc(OC)ccc2OC)CC1`, the response was 4.15%.

As to `O=C1c2ccccc2C(=O)N1CCC#Cc1ccc2cc(C3(O)CCCCC3)oc(=O)c2c1`, the response was 5.43%.

In the case of `COc1cc(C(C(=O)NC2CCCC2)N(C(=O)c2ccco2)c2ccccc2C(C)=O)cc(OC)c1OC` (stereo not given), the response is 2.2%.

For the molecule `O=c1[nH]c(=S)[nH]c(O)c1/C=C1\C=Nc2ccccc21`, the response was 57.7% (active).

In the case of `Cc1ccc2nc(-c3ccc(NC(=O)c4cccnc4)cc3)oc2c1`, the response was 17.5%.

Consider `CCC(CC)NC(=O)/C=C/c1cccc([N+](=O)[O-])c1`, for which the response was -1.38%.

Take `CCOc1cc(C)c(S(=O)(=O)NCc2ccccn2)cc1C`: the response is -7.14%.

On to `C#CCOCCOCCOCCNc1nc(N2CCN(C(=O)[C@H](CCCCN)n3cc(CCC(=O)O)nn3)CC2)nc(N2CCN(C(=O)[C@H](CCCCN)n3cc(CC(C)O)nn3)CC2)n1` (stereo not given in full), for which the response was 0.88%.

Consider `CCCCCCSc1ccc(-c2nc3ccc(Cl)cn3c2NCc2ccccc2)cc1`, for which the response was -5.85%.

As to `COc1ccc(OC(C)C(=O)Nc2cccnc2)cc1` (stereo not given), the response was -1.88%.

Consider `CSCCNC(=O)c1ccc2nc(Cc3ccccc3F)oc2c1`, for which the response was 1.28%.

Regarding `Cc1ccc(Sc2cc(N3CCOCC3)nc(-c3ccccc3)n2)cc1`, the response is 42.7% (active).

On to `COCC1CCN(C(=O)CCc2nnc(C3(c4ccc(Cl)cc4)CCC3)o2)C1` (stereo not given), for which the response was -4.25%.

`CCOC(=O)c1ccc(NC(=O)Cn2nnc(-c3ccc(C)cc3)n2)cc1`: the response is 91.8% (active).

As for `COc1ccc(CCNC(=O)c2ccc3c(c2)NC(=O)C(N2CCOCC2)S3)cc1OC` (stereo not given), the response was 3.69%.

For the molecule `COc1ccc(C2c3ccc(O)cc3Oc3ncn(CCCO)c(=N)c32)cc1OC` (stereo not given), the response was -10.4%.

For the molecule `CCN(CC)S(=O)(=O)c1ccc(N2CCCC2)c(NC(=O)c2ccc([N+](=O)[O-])o2)c1`, the response is 5.38%.

Regarding `CS(=O)(=O)N1CCN(CC(=O)NC2CCCC2)CC1`, the response is -2.25%.

As to `O=C(O)c1ccc(Cn2cnc3c(=S)nc[nH]c32)cc1`, the response is 5.59%.

Turning to `Cc1ccc(-c2nnc(SCC(=O)N/N=C/c3cccs3)n2-c2ccc(C)cc2)cc1`, the response is -11.9%.

Regarding `CCCN(CCc1ccccc1)C1CCc2c(O)cccc2C1` (stereo not given), the response was 56.8% (active).

In the case of `Cc1cc(C)nc(S/C=C/C(=O)c2ccccc2)n1`, the response is 41.9%.

For the molecule `COCCn1c(C)cc(C(=O)CSc2nnc(C3CC3)n2C2CC2)c1C`, the response was 6.93%.

For the molecule `CCN1CCC2(CC1)N=C(c1ccc(F)cc1)C(=S)N2C(=O)c1ccc(C)cc1`, the response was 85.6% (active).

`O=C(N/C(=C\c1ccc([N+](=O)[O-])cc1)C(=O)N1CCCCC1)c1ccco1`: the response is 72.5% (active).

As for `COCCCn1c(SCc2cccc(OC)c2)nc2cc(OC)c(OC)cc2c1=N`, the response is 7.49%.

As for `C#CCOCCOCCOCCNc1nc(N2CCN(C(=O)Cn3cc(CCO)nn3)CC2)nc(N2CCN(C(=O)Cn3cc(CCCN=C(N)N)nn3)CC2)n1`, the response is 6.34%.

As for `N#Cc1cccc(NC(=O)COC(=O)c2ccccc2C(=O)c2ccc(Cl)c([N+](=O)[O-])c2)c1`, the response was 46.3% (active).

For `O=C1C=C(NS(=O)(=O)c2ccccc2)C(=O)c2ccccc21`, the response is 1.55%.

`CCc1nc(N2CCN(C(C)=O)CC2)c2c3c(sc2n1)CCCC3`: the response was -8.93%.

Take `Cc1nc2ccccc2c(C)c1C(=O)c1ccc(F)cc1`: the response is 1.92%.

As for `Cc1ccc(S(=O)(=O)N(CC(=O)NN=C2CCN(C)CC2)c2ccc(F)cc2)cc1`, the response is -3.48%.

Take `COC(=O)c1[nH]c2ccc(Br)cc2c1NC(=O)Oc1ccccc1`: the response was 43.5% (active).

In the case of `O=C(CNC(=O)c1ccccc1F)OCC(=O)c1c[nH]c2ccccc12`, the response was 10.7%.

Turning to `CC/S(CC1CC1(Cl)Cl)=N\S(=O)(=O)c1ccc(C)cc1` (stereo not given), the response is -2.93%.

Take `Cc1ccc(S(=O)(=O)NCCc2nnc3ccc(SCc4cccnc4)nn23)cc1`: the response was -8.28%.

With `NC(N)=Nc1nc(-c2ccccc2)c2cc(Cl)ccc2n1`, the response is 8.97%.

For `O=C(Nc1ccc(C(=O)NCc2ccccc2Cl)cc1)C1=CSCCO1`, the response is -0.39%.
